# Many of the other results were omitted from the sample, so the strongest signals are more common in it than they were.
# B1: CvGal1 (Crassostrea virginica), A7Y0I5 (protein)
# chain: MTYQISKISQPFTSYIPNGLHIGKHLLLRGRVSYGTEAFAINLQQNPEPCNGEVAFHFNPRPGEQQCVRNSFDGGSWMDEERDQPHFPFDEGRSFTLRIEVAEEGFRTYVNGKPYVNFSHRLDLGNVHYLYLTEGAEFYDISYQDRYTLPYKSEIPQQMNVGKAVRIRGASQDNDGFSVNFACDPDNENCAFHFNPRPNEGVVVRNANLGGWGDEERDYEAEFPFHPYNYFDAMFICTDDKYLVHVNDKYFTEFNHRGGVDASSFFNIVGNLDIQDVEYFEPLEDDFVKTIPSGLVKGDVLIFRGFMKPGGDTFSINFMNGYSVEDDIAFHLNPRVGEGQVVMNCCMGGAWGDEEREDIPSPLADREPFEVKVVVKKNKFKVYVNGKKCMKFAARGNLEDIKGVNIKGEAYVYEVKLERKLEDSWEYLPGGFRVGGWVVVQAIPKKGSEGFAINFRTGSDEDSDIAFHFNPRLQENCTIRNSCAGGAWGGEERDQPDFPFEKKDTCEIAIQAQPDRFVTYVNGKRYIEFNHRLPLESITCVELTGRADFFEPKFF
# Columns and labels:
# Assay in all cases: glycan array binding signal (z-score within array); higher = stronger binding
# Conditions in all cases: glycan notation: IUPAC condensed, linker removed
# [1] = target: Fuc(a1-2)Gal(b1-3)GalNAc(a1-3)[Fuc(a1-2)]Gal(b1-4)GlcNAc
# In short: (§1)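 Arrays were curated from the Consortium for Functional Glycomics database, 3228 in total, and kept only where the protein sequence was available. Binding is expressed as a within-array Z-score. This score was averaged across arrays of the same protein sequence at different concentrations or buffers and across linkers, and negative values can be read as non-binding.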
# [2] = target: Fuc(a1-2)Gal(b1-4)GlcNAc(b1-2)Man(a1-3)[Fuc(a1-2)Gal(b1-4)GlcNAc(b1-2)Man(a1-6)]Man(b1-4)GlcNAc(b1-4)GlcNAc
# In short: as §1
# [3] = target: Fuc(a1-2)Gal(b1-4)GlcNAc(b1-2)Man(a1-3)[Fuc(a1-2)Gal(b1-4)GlcNAc(b1-2)Man(a1-6)]Man(b1-4)GlcNAc(b1-4)[Fuc(a1-6)]GlcNAc
# In short: as §1
# [4] = target: Fuc(a1-2)Gal(b1-4)GlcNAc(b1-6)GalNAc
# In short: as §1
# [5] = target: Fuc(a1-2)Gal6S(b1-3)GlcNAc6S
# In short: as §1
# [6] = target: Fuc(a1-2)Gal6S(b1-4)Glc6S
# In short: as §1
# [7] = target: Fuc(a1-2)[Gal(a1-3)]Gal(b1-3)GlcNAc(b1-2)Man(a1-3)[Fuc(a1-2)[Gal(a1-3)]Gal(b1-3)GlcNAc(b1-2)Man(a1-6)]Man(b1-4)GlcNAc(b1-4)[Fuc(a1-6)]GlcNAc
# In short: as §1
# [8] = target: Fuc(a1-2)[Gal(a1-3)]Gal(b1-4)GlcNAc(b1-2)Man(a1-3)[Fuc(a1-2)[Gal(a1-3)]Gal(b1-4)GlcNAc(b1-2)Man(a1-6)]Man(b1-4)GlcNAc(b1-4)[Fuc(a1-6)]GlcNAc
# In short: as §1
# [9] = target: Fuc(a1-2)[Gal(a1-3)]Gal(b1-4)[Fuc(a1-3)]GlcNAc
# In short: as §1
# [10] = target: Fuc(a1-2)[GalNAc(a1-3)]Gal(b1-3)GalNAc(a1-3)[Fuc(a1-2)]Gal(b1-4)GlcNAc
# In short: as §1
# [11] = target: Fuc(a1-2)[GalNAc(a1-3)]Gal(b1-3)GlcNAc
# In short: as §1
# [12] = target: Fuc(a1-2)[GalNAc(a1-3)]Gal(b1-3)GlcNAc(b1-2)Man(a1-3)[Fuc(a1-2)[GalNAc(a1-3)]Gal(b1-3)GlcNAc(b1-2)Man(a1-6)]Man(b1-4)GlcNAc(b1-4)[Fuc(a1-6)]GlcNAc
# In short: as §1
# [13] = target: Fuc(a1-2)[GalNAc(a1-3)]Gal(b1-3)GlcNAc(b1-3)GalNAc
# In short: as §1
# [14] = target: Fuc(a1-2)[GalNAc(a1-3)]Gal(b1-3)GlcNAc(b1-6)GalNAc
# In short: as §1
# [15] = target: Fuc(a1-2)[GalNAc(a1-3)]Gal(b1-4)GlcNAc(b1-2)Man(a1-3)[Fuc(a1-2)[GalNAc(a1-3)]Gal(b1-4)GlcNAc(b1-2)Man(a1-6)]Man(b1-4)GlcNAc(b1-4)GlcNAc
# In short: as §1
# [16] = target: Fuc(a1-2)[GalNAc(a1-3)]Gal(b1-4)GlcNAc(b1-3)GalNAc
# In short: as §1
# [17] = target: Fuc(a1-2)[GalNAc(b1-3)]Gal
# In short: as §1
# [18] = target: Fuc(a1-3)GlcNAc
# In short: as §1
# [19] = target: Fuc(a1-3)[GalNAc(b1-4)]GlcNAc6S
# In short: as §1
# [20] = target: Fuc(a1-3)[GalNAc3S(b1-4)]GlcNAc
# In short: as §1
# [21] = target: Fuc(b1-3)GlcNAc
# In short: as §1
# [22] = target: Gal(a1-3)Gal(b1-4)GlcNAc(b1-3)GalNAc
# In short: as §1
# [23] = target: Gal(b1-3)GalNAc(a1-3)[Fuc(a1-2)]Gal(b1-4)Glc
# In short: as §1
# [24] = target: Gal(b1-3)GlcNAc(b1-2)Man(a1-3)[Gal(b1-3)GlcNAc(b1-2)Man(a1-6)]Man(b1-4)GlcNAc(b1-4)[Fuc(a1-6)]GlcNAc
# In short: as §1
# [25] = target: Gal(b1-4)GalNAc(a1-3)[Fuc(a1-2)]Gal(b1-4)GlcNAc
# In short: as §1
# [26] = target: Gal(b1-4)Glc
# In short: as §1
# [27] = target: Gal(b1-4)GlcNAc(b1-2)Man(a1-3)[Gal(b1-4)GlcNAc(b1-2)][GlcNAc(b1-4)]Man(b1-4)GlcNAc(b1-4)GlcNAc
# In short: as §1
# [28] = target: Gal(b1-4)GlcNAc(b1-3)Gal(b1-4)[Fuc(a1-3)GlcNAc(b1-6)]Gal(b1-4)Glc
# In short: as §1
# [29] = target: Gal6S(b1-4)Glc
# In short: as §1
# [30] = target: Gal6S(b1-4)GlcNAc6S
# In short: as §1
binder,measurement,setting,value
B1,glycan array binding signal (z-score),[1],6.13
same,glycan array binding signal (z-score),[2],0.157
same,glycan array binding signal (z-score),[3],-0.053
same,glycan array binding signal (z-score),[4],-0.258
same,glycan array binding signal (z-score),[5],-0.213
same,glycan array binding signal (z-score),[6],-0.259
same,glycan array binding signal (z-score),[7],0.478
same,glycan array binding signal (z-score),[8],1.42
same,glycan array binding signal (z-score),[9],-0.263
same,glycan array binding signal (z-score),[10],3.63
same,glycan array binding signal (z-score),[11],4.14
same,glycan array binding signal (z-score),[12],4.71
same,glycan array binding signal (z-score),[13],1.75
same,glycan array binding signal (z-score),[14],3.97
same,glycan array binding signal (z-score),[15],6.1
same,glycan array binding signal (z-score),[16],5.16
same,glycan array binding signal (z-score),[17],-0.306
same,glycan array binding signal (z-score),[18],-0.088
same,glycan array binding signal (z-score),[19],-0.215
same,glycan array binding signal (z-score),[20],-0.259
same,glycan array binding signal (z-score),[21],-0.219
same,glycan array binding signal (z-score),[22],-0.197
same,glycan array binding signal (z-score),[23],3.55
same,glycan array binding signal (z-score),[24],-0.265
same,glycan array binding signal (z-score),[25],4.11
same,glycan array binding signal (z-score),[26],-0.253
same,glycan array binding signal (z-score),[27],-0.195
same,glycan array binding signal (z-score),[28],-0.264
same,glycan array binding signal (z-score),[29],-0.291
same,glycan array binding signal (z-score),[30],-0.182
